# Results from PubChem BioAssay (NCI).
# Where “and” joins values, the source holds several entries; their conditions need not be identical. Equal entries are not always repeated. Compounds without any hit were thinned out: in the full panel of roughly 83,000, 20% have a hit.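 Activity criterion: percent growth below 10, measured after cells in 96-well plates were exposed to a single compound concentration for 48 hours.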 Calls of active or inactive are those of the source.
# Tests used:
# Test in all cases: NCI-60 one-dose screen, 48 h (100 = growth as untreated, 0 = no growth, -100 = all killed)
# Conditions in all cases: 10 µM
# DU-145 prostate = tested on: DU-145 prostate
# K-562 leukemia = tested on: K-562 leukemia
# MALME-3M melanoma = tested on: MALME-3M melanoma
# MDA-MB-231 breast = tested on: MDA-MB-231 breast
# RXF 393 renal = tested on: RXF 393 renal
# SF-268 CNS = tested on: SF-268 CNS
# SF-295 CNS = tested on: SF-295 CNS
# SF-539 CNS = tested on: SF-539 CNS
# UACC-257 melanoma = tested on: UACC-257 melanoma
# M14 melanoma = tested on: M14 melanoma
Compound,growth (DU-145 prostate),growth (K-562 leukemia),growth (MALME-3M melanoma),growth (MDA-MB-231 breast),growth (RXF 393 renal),growth (SF-268 CNS),growth (SF-295 CNS),growth (SF-539 CNS),growth (UACC-257 melanoma),growth (M14 melanoma)
O=c1[nH]c2ccccc2n1C1CCN(CCCC(c2ccc(F)cc2)c2ccc(F)cc2)CC1,56.7% (inactive) and 53.3% (inactive),-62.4% (active) and -55.3% (active),-8.01% (active) and -56.3% (active),40% (inactive) and 45.2% (inactive),52.9% (inactive) and -40.4% (active),23.6% (inactive) and 70.8% (inactive),6.63% (active) and 25.3% (inactive),77.3% (inactive) and -66.9% (active),-27.7% (active) and 24.7% (inactive),14.9% (inactive)
O=C(CBr)Nc1ccccc1,102% (inactive),39.4% (inactive),54.7% (inactive),95.3% (inactive),107% (inactive),90.1% (inactive),103% (inactive),106% (inactive),99.5% (inactive),84.4% (inactive)
O=[P+](O)c1ccccc1,121% (inactive),103% (inactive),119% (inactive),112% (inactive),115% (inactive),103% (inactive),109% (inactive),104% (inactive),101% (inactive),100% (inactive)
O=[N+]([O-])c1ccc(N2CCOCC2)c2c1no[n+]2[O-],6.63% (active),-29.6% (active),-12.6% (active),34.3% (inactive),-31.4% (active),4.58% (active),20.5% (inactive),-22.3% (active),41% (inactive),0.168% (active)
C=C1C(=O)O[C@@H]2C[C@@H](C)[C@@H]3C=CC(=O)[C@@]3(C)[C@@H](O)[C@H]12,-100% (active),-56.9% (active),-76.6% (active),-63.2% (active),1.51% (active),-45% (active),-35.8% (active),-73.3% (active),1.25% (active),-64.8% (active)
Cc1cc([N+](=O)[O-])c2ccccc2[n+]1[O-],-35.9% (active) and -37% (active),1.04% (active) and -22.1% (active),-20.8% (active) and -41% (active),-17.4% (active) and -36.7% (active),-51.4% (active) and -66.4% (active),-12.7% (active) and -10.4% (active),-21% (active) and -59% (active),-49.2% (active) and -61.6% (active),8.15% (active) and -28% (active),-80.7% (active) and -70.6% (active)
COc1ccccc1[As]=[As]c1ccccc1OC (configuration not stated),-89.9% (active),8.02% (active),-72.8% (active),-83.2% (active),-99.5% (active),-82.9% (active),-86.4% (active),-91.4% (active),-95.5% (active),-81.4% (active)
COc1ccc(/C=C(\C)[N+](=O)[O-])cc1OC,18.6% (inactive),-9.93% (active),-72.2% (active),77.9% (inactive),–,12% (inactive),69% (inactive),62.8% (inactive),-80.4% (active),-41.9% (active)
CCOP(=O)(OCC)C(O)c1ccccc1Cl (configuration not stated),97.7% (inactive),97.7% (inactive),86.8% (inactive),118% (inactive),–,100% (inactive),112% (inactive),91.1% (inactive),106% (inactive),103% (inactive)
COC1CC2C=C(C)/C=C/C=C/C(=O)NC(c3ccccc3)C/C=C/CCC(O)CC(=O)C2=C1O (configuration not stated),-85.6% (active),-52.2% (active),-84.5% (active),-74.8% (active),-90.6% (active),-78.3% (active),-89.3% (active),-99.4% (active),–,-95.7% (active)
CC(C)c1cc([N+](=O)[O-])cc([N+](=O)[O-])c1O,110% (inactive),119% (inactive),137% (inactive),99.7% (inactive),102% (inactive),102% (inactive),99% (inactive),101% (inactive),115% (inactive),99.7% (inactive)
COC12c3c(C)cc(O)c4c(=O)occ(c34)C(=O)C1C13COC(=O)c4c(O)cc(C)c(c41)C(=O)C2C3OC(C)=O (configuration not stated),113% (inactive),97.8% (inactive),92.7% (inactive),100% (inactive),115% (inactive),100% (inactive),–,95.9% (inactive),106% (inactive),–
[Cl][Hg][c]1ccc(Cl)s1,62.5% (inactive),-0.908% (active),-69.8% (active),-47.2% (active),-90% (active),25.2% (inactive),100% (inactive),-3.52% (active),16.4% (inactive),-54.5% (active)
O=[N+]([O-])/C=C\c1ccc2c(c1)OCO2,88.7% (inactive),78.2% (inactive),–,101% (inactive),74.4% (inactive),86.7% (inactive),83.3% (inactive),94.8% (inactive),75% (inactive),76.6% (inactive)
CC(=O)[O][Hg][c]1c(C)c(C)cc(C)c1C,-61% (active),-10.1% (active),–,-51.5% (active),-45.5% (active),-74.4% (active),13.6% (inactive),41.9% (inactive),-64.1% (active),-87% (active)
CC(Cc1ccc2c(c1)OCO2)NN (configuration not stated),113% (inactive),82% (inactive),97.2% (inactive),104% (inactive),111% (inactive),100% (inactive),91% (inactive),91.9% (inactive),–,96.7% (inactive)
COc1cc2c(c(OC)c1OC)-c1ccc(O)c(=O)cc1[C@@H](NC(C)=O)CC2,61.5% (inactive),46.8% (inactive),79.8% (inactive),72.2% (inactive),59.7% (inactive),47.5% (inactive),–,51.5% (inactive),75.7% (inactive),52.7% (inactive)
O=[N+]([O-])c1cc[n+]([O-])c2ccccc12,–,0.325% (active),-69% (active),-45.1% (active),-87.1% (active),3.65% (active),-17.7% (active),-35% (active),-47.1% (active),-92.9% (active)

Compound,growth (DU-145 prostate),growth (K-562 leukemia),growth (MALME-3M melanoma),growth (MDA-MB-231 breast),growth (RXF 393 renal),growth (SF-268 CNS),growth (SF-295 CNS),growth (SF-539 CNS),growth (UACC-257 melanoma),growth (M14 melanoma)
Oc1c(Cl)cc(Cl)c2ccccc12.[Cu+2],106% (inactive),69% (inactive),96.3% (inactive),81.4% (inactive),103% (inactive),109% (inactive),–,108% (inactive),113% (inactive),97.9% (inactive)
[Cl][Hg][c]1ccc2ccccc2c1,-22.1% (active),-13.1% (active),–,-69.6% (active),-97% (active),-70.4% (active),17.3% (inactive),-13.7% (active),-86.7% (active),-99.1% (active)
[Cl][Sn]([c]1ccccc1)([c]1ccccc1)[c]1ccccc1,-84.3% (active),0.0368% (active),-64% (active),–,-81.5% (active),-79.2% (active),-62.1% (active),-89.5% (active),-93.9% (active),-76% (active)
CN(C)CC1(N)C(=O)NC(=O)NC1=O,–,99.3% (inactive),108% (inactive),98.7% (inactive),101% (inactive),103% (inactive),98.8% (inactive),99% (inactive),87.4% (inactive),102% (inactive)
Cc1ccc(NC(=O)CBr)cc1,105% (inactive),70.8% (inactive),87.5% (inactive),95.1% (inactive),102% (inactive),104% (inactive),103% (inactive),111% (inactive),–,97.6% (inactive)
O=[N+]([O-])c1ccc(N(CCO)CCO)c2c1no[n+]2[O-],-44.5% (active),-55.9% (active),-38.2% (active),-12% (active),-21.4% (active),-17.6% (active),-23.2% (active),-59.8% (active),12.1% (inactive),-32.4% (active)
COc1cc(/C=C/[N+](=O)[O-])cc(OC)c1OC,9.73% (active),5.19% (active),-30.2% (active),34% (inactive),–,28.6% (inactive),69% (inactive),-61.3% (active),-15.8% (active),-6.32% (active)
CCCCCCCC[N+]12CN3CN(CN(C3)C1)C2,101% (inactive),124% (inactive),98% (inactive),–,105% (inactive),95% (inactive),95.6% (inactive),92.7% (inactive),98.9% (inactive),89.5% (inactive)
NC(Cc1ccccc1)c1ccccc1 (configuration not stated),117% (inactive) and 120% (inactive),108% (inactive) and 94.4% (inactive),106% (inactive) and 109% (inactive),102% (inactive) and 95% (inactive),105% (inactive) and 109% (inactive),106% (inactive) and 103% (inactive),102% (inactive) and 104% (inactive),103% (inactive) and 97.2% (inactive),106% (inactive) and 95.4% (inactive),95.1% (inactive) and 94% (inactive)
CCOP(=O)(OCC)/C(C#N)=C/c1ccc(Br)cc1,107% (inactive),–,107% (inactive),106% (inactive),–,95.2% (inactive),106% (inactive),95.9% (inactive),93.7% (inactive),98.4% (inactive)
C[CH2][Hg][S]c1ccccc1C(=O)O,-28.6% (active),-4.39% (active),-96.4% (active),-5.17% (active),-96.8% (active),-18.6% (active),97.2% (inactive),–,-98.5% (active),-67.1% (active)
CS(=N)(=O)CCC(N)C(=O)O (configuration not stated),122% (inactive),97.2% (inactive),103% (inactive),109% (inactive),–,119% (inactive),97.1% (inactive),109% (inactive),105% (inactive),108% (inactive)
C[C@@H]1C[C@@H]([C@H](O)CC2CC(=O)NC(=O)C2)C(=O)[C@@H](C)C1,4.37% (active),–,1.97% (active),0.445% (active),–,5.71% (active),2.62% (active),-5.66% (active),-4.83% (active),-9.1% (active)
NC(=O)c1cc([N+](=O)[O-])c(Cl)c([N+](=O)[O-])c1Cl,–,8.14% (active),-51.5% (active),1.49% (active),-89.6% (active),–,95.5% (inactive),5% (active),-29.2% (active),-21.9% (active)
NC(=O)c1cc([N+](=O)[O-])c(Cl)c([N+](=O)[O-])c1,65.5% (inactive),–,71.3% (inactive),92.2% (inactive),93.8% (inactive),101% (inactive),115% (inactive),98.1% (inactive),105% (inactive),78.6% (inactive)
COC(=O)C1C(O)C(C)C(O)C(C)/C=C\C=C(C)C(=O)Nc2c(C)c(OC(C)=O)c3c(c2O)C(=O)C(C)=C2OCOC(=C23)C(C)=CC(C)(O)C(O)C(C)C1O (configuration not stated),92.2% (inactive),106% (inactive),97.9% (inactive),88.6% (inactive),98.6% (inactive),92.2% (inactive),103% (inactive),100% (inactive),93.1% (inactive),118% (inactive)
Cc1cc(C)c(C[N+](C)(C)C)c(C)c1C,5.6% (active),7.21% (active),–,-12.6% (active),–,2.43% (active),2.12% (active),-7.58% (active),16.9% (inactive),10.5% (inactive)
